From PubChem BioAssay
DRD3 antagonist: qHTS of D3 Dopamine Receptor Antagonist: qHTS; D(3) dopamine receptor (Homo sapiens), P35462; D3R cells, DiscoveRx beta-arrestin luminescence, antagonist mode; hits give low values; max response, negative = inhibition, %; 360,000 compounds, 2.5% hits; AID 652054, 2013; in the data active = max response below about -50%; inconclusive = no clear call, values can overlap the other calls; note: % is set by controls: 0 for no effect and ±100 for the full control effect
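Cells plated overnight at 1500 cells/well, then exposed to library compounds with dopamine controls for 90 minutes at 37 degrees C. DiscoveRx reagent added for 30–60 minutes at room temperature; luminescence read, quantitative HTS format.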
TRPML1 blocker: qHTS for Inhibitors of the Human Mucolipin Transient Receptor Potential 1 (TRPML1); 390,000 compounds, 0.02% hits; Mucolipin-1 (Homo sapiens), Q9GZU1; activity change, negative = inhibition, % (concentration not given with the values); TRPML1-inducible cells, Ca2+ dye fluorescence, FDSS; hits give low values; inhibition of EC80 agonist-evoked calcium signal; in the data active = activity change below about -50%; inconclusive = between about -30% and that limit;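 note: stimulus is agonist 54-4 at its EC80 concentration; % is set by controls: 0 for no effect and ±100 for the full control effect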
Target sequence (Q9GZU1 whole entry, looked up): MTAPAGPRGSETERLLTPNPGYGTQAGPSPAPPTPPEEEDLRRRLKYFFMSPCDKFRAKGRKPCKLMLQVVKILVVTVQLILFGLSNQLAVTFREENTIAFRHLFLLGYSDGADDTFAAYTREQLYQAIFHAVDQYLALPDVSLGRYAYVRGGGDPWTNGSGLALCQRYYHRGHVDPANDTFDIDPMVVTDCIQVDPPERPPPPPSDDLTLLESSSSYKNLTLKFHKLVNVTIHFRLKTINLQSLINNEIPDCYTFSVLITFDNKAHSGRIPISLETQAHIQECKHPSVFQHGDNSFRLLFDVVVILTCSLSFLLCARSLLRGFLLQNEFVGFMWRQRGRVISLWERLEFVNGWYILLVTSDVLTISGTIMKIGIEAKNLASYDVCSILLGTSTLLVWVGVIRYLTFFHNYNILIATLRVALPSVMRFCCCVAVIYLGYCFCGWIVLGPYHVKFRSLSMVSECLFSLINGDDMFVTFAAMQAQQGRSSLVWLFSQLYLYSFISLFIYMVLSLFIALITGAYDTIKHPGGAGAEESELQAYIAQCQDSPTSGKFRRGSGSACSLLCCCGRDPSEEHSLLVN
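Calcium fluorescence in TRPML1-DL cells induced overnight with Tet: a 110 s read after compound pin addition, then a 110 s antagonist read after challenge with 54-4 at 4 uM final (EC80).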
TRPML1 agonist: qHTS for Agonists of the Human Mucolipin Transient Receptor Potential 1 (TRPML1); TRPML1-expressing cells, Ca2+ dye fluorescence, FDSS; activation, % (test concentration not listed); 410,000 compounds, 0.12% hits; in the data active = activation above about 50%; inconclusive = mostly about 30% to 49%; note: 0% is about no effect
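Kinetic FDSS Ca2+ read in Tet-induced TRPML1-DL cells (ABD Ca8 dye plus quencher, 45-90 min RT loading): baseline, then compound, then 110 s agonist window; EC80 agonist 54-4 at 4uM final added afterwards for a 110 s antagonist window.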
DRD3 agonist: qHTS of D3 Dopamine Receptor Agonist: qHTS | D3R DiscoveRx beta-arrestin cells, luminescence, 90 min | max activation, % | D(3) dopamine receptor (Homo sapiens), P35462 | AID 652048, 2013 | 410,000 compounds, 0.58% hits; in the data active = max activation above about 30%; note: 0% is about no effect
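Agonist-mode cell screen: cells plated at 1500/well and incubated overnight at 37 °C, then exposed to library compounds for 90 min at 37 °C. Detection reagent was added for 30–60 min at room temperature, and luminescence was read.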
Numbers without * were called inactive; ? = inconclusive; nt = not tested or not shown. Only some compounds are listed: those with a hit (about 2.9% of all), similar ones and a draw of the others.

SMILES | DRD3 antagonist | TRPML1 blocker | TRPML1 agonist | DRD3 agonist
CCc1cc2c(=O)c(-c3cnn(-c4ccccc4)c3)c(C)oc2c(CN2CCCCC2)c1O | 0.8 | -6.1 | 1.5 | 36.7*
O=C(CSC(=S)N1CCOCC1)Nc1nc(-c2ccccc2)c(-c2ccccc2)o1 | -29.9 | -15.2 | 1.5 | 7.3
Cc1ccc(C)c(S(=O)(=O)n2nc(C)c(S(=O)(=O)N3CCCCCC3)c2C)c1 | nt | 0.0 | -0.6 | 0.7
O=C(NCCCN1CCN(Cc2ccccc2)CC1)C1CCN(c2nnc(-n3cccc3)s2)CC1 | 0.0 | 39.5 | -0.4 | -19.3
CCOc1cc(CN2CCN(C(=O)c3ccco3)CC2)ccc1OC | ? | 2.3 | -0.7 | 43.7*
Cc1cc2nc(-c3ccc(OCc4ccc(F)cc4)cc3)cc(C(F)(F)F)n2n1 | nt | -8.5 | -0.8 | 3.3
Cc1cccc(C)c1NC(=O)C(NC=O)c1ccc(Cl)cc1 (stereo not given) | -56.1* | 14.7 | -0.1 | -5.8
O=C(c1ccc2c(c1)N(Cc1ccc(Cl)cc1)C(=O)c1ccccc1S2=O)N1CCC(Cc2ccccc2)CC1 (stereo not given) | nt | 14.9 | 1.1 | 5.0
Cc1ncoc1C(=O)NC1CCCc2c1cnn2-c1ccc(C(C)(C)C)cc1 (stereo not given) | 34.4 | 39.2 | 0.7 | 30.2*
Clc1ncc(C#Cc2ccccc2)c2ncncc12 | nt | nt | 3.9 | nt
Cc1cn([C@H]2C[C@H](O)[C@@H](/C=C/C(=O)NCc3ccccc3)O2)c(=O)[nH]c1=O | -5.7 | 6.6 | -0.3 | -1.3
Cc1cc(C)nc(NC(=O)/C=C/c2ccccc2Cl)n1 | -22.6 | 10.7 | 0.8 | -2.2
Fc1ccc(-n2cc(CNCCc3cccnc3)c(-c3ccccc3Cl)n2)cc1 | -69.9* | -6.3 | -0.9 | -4.2
O=C(c1ccccc1)c1ccc(OCCCN2CCCCC2)cc1 | -83.0* | 4.6 | 0.3 | -1.6
Cc1cccnc1Nc1nc(-c2ccccn2)cs1 | -86.4* | 22.8 | -0.4 | -38.6
COc1cccc(N2CCN(Cc3ccsc3)CC2)c1 | -70.7* | 15.6 | 1.9 | -9.7
CCCN(CCC)c1cc(C)nc2nc(-c3ccc(Cl)cc3)nn12 | nt | -1.6 | -0.6 | 8.5
CC(CCc1ccc(O)cc1)NC1c2ccccc2-c2ccccc21 (stereo not given) | 6.2 | nt | nt | -5.8
COc1cccc(Cn2cnc3c(cnn3C(C)(C)C)c2=O)c1 | nt | -12.0 | 0.1 | nt
CCCN1CNc2c(c(=O)[nH]c(=S)n2CCc2ccccc2Cl)C1 | nt | nt | -0.5 | nt
CC(=O)N1CCN(CC(=O)Nc2ccc(C)c(S(=O)(=O)N(C)C)c2)CC1 | -18.5 | 8.5 | -0.4 | -4.6
O=C(NCCN1CCN(c2ccccc2)CC1)C1CCN(S(=O)(=O)c2cccc3nonc23)CC1 | -6.8 | 1.6 | -0.2 | 41.4*
COc1cccc(/C=N/Nc2ncnc3scc(-c4ccccc4)c23)c1O | 46.2 | 0.7 | 1.7 | 37.6*
Cc1ccc(NC(=S)N/N=C/c2c(Cl)cccc2Cl)c(C)c1 | -59.6* | 6.1 | 1.8 | -5.8
Cc1ccc(-n2nc(C(=O)N(C)c3ccccc3Cl)c3c4ccccc4n(C)c3c2=O)cc1 | nt | -25.0 | 1.3 | -14.5
SMILES | DRD3 antagonist | TRPML1 blocker | TRPML1 agonist | DRD3 agonist
NNc1nc(Nc2ccccc2)nc(Nc2ccccc2)n1 | -52.1* | 6.8 | -0.2 | -23.6
CCOC(=O)c1cc(OCc2csc(-c3ccccc3)n2)cc(C(=O)OCC)c1 | nt | nt | 0.5 | nt
CC1=NN(c2ccc(C)cc2)C(=O)/C1=C\C=C\c1ccccc1 | 5.7 | 2.0 | -0.1 | 6.2
C[N+]1(CC(=O)c2ccc(-c3ccccc3)cc2)CCOCC1 | nt | nt | -0.8 | nt
CCc1ccc(NC(=O)COCc2cc(-c3ccc(F)cc3)on2)cc1 | nt | 17.5 | 1.8 | 11.5
COc1ccc(OC)c(CNc2ncnc3onc(-c4ccc(Cl)cc4)c23)c1 | nt | 48.4 | -0.5 | -4.7
O=C1C2CCCCN2C(=O)N1CCCCN1CCN(c2ccc(F)cc2)CC1 (stereo not given) | -92.0* | 9.8 | -0.3 | -12.2
CSc1ncc(Cl)c(C(=O)N(Cc2ccc(C(C)C)cc2)C2CCS(=O)(=O)C2)n1 (stereo not given) | nt | -8.3 | -0.2 | 0.9
CCCCn1c(=O)[nH]c(=O)c2c1nc(Cn1ncc(Cl)c(Cl)c1=O)n2CCC | -64.4* | 2.3 | 0.4 | -10.9
Oc1ccc(Cl)c2cccnc12 | -59.1* | -2.5 | 0.3 | -17.1
CC(=O)c1ccc(NC(=O)CCc2c(C)nn(-c3ccc4nnc(C)n4n3)c2C)cc1 | nt | -4.1 | 0.5 | 3.8
CCOC(=O)c1c(C)cc(O)cc1O | 9.8 | nt | nt | 38.1*
CCCCOC(=O)CC(CC(=O)OCCCC)(OC(C)=O)C(=O)OCCCC | nt | nt | nt | 0.2
COc1ccc(CCNC(=O)C(=O)NCC(c2cccs2)S(=O)(=O)c2ccccc2)cc1 (stereo not given) | nt | 61.7 | 7.3 | -4.7
COc1ccc(N=c2oc3c(OC)cccc3cc2C(=O)NCc2ccco2)cc1OC | 18.2 | 12.3 | -0.8 | 32.6*
CC(=O)c1ccc(OCCCN2CCCCC2)cc1 | -71.8* | 10.3 | -0.6 | -4.7
CCOC(=O)C(CN1CCCC1)c1ccccc1 (stereo not given) | -0.5 | 0.7 | -0.6 | -29.7
N#CC(c1cccc(C(F)(F)F)c1)(c1ncc(C(F)(F)F)cc1Cl)N1CCOCC1 (stereo not given) | 18.6 | -6.6 | 56.5* | 22.7
O=C(COc1cccc(NC(=O)c2cccc([N+](=O)[O-])c2)c1)c1ccc(F)cc1 | -13.0 | -3.5 | 0.3 | 4.4
Cc1cc(C)c2c(CN3CCCCC3)cc(=O)oc2c1 | 4.1 | -7.4 | 0.3 | 1.8
CN1CCN(c2nc3cc(C(F)(F)F)ccc3n3cccc23)CC1 | -51.5* | 19.3 | 2.2 | -72.2
CCNC(=O)NC(=O)COC(=O)c1ccccc1SCC(=O)NC(=O)NCC | -74.7* | 15.3 | -0.1 | 3.3
Cc1cccc(CNC(=O)c2cccc(NC(=O)N3CCSc4ncccc43)c2)c1 | nt | 19.0 | 1.4 | 1.3
CC1CC=CC2C1C(=O)N(Cc1ccccc1)C2c1ccc(F)c(/C=C/c2ccccc2)c1 (stereo not given) | nt | 18.9 | 1.0 | nt
CCn1c(CNc2nc3ccccc3n2C(C)C)nc2ccccc21 | -58.9* | 1.5 | 1.0 | -13.0
SMILES | DRD3 antagonist | TRPML1 blocker | TRPML1 agonist | DRD3 agonist
CCOC(=O)Cc1csc(NC(=O)CN2CCCCC2)n1 | -54.8* | -14.6 | -0.4 | -8.3
COc1cc([N+](=O)[O-])cc(/C=N/NC(=O)Cn2cncn2)c1O | -75.9* | -4.1 | -0.4 | -26.4
COc1ccc2[nH]c(C)c(C(=O)CN3CCN(C/C=C/c4ccccc4)CC3)c2c1 | -57.4* | 2.5 | -0.4 | 1.9
COc1cc(-c2nnc(-c3ccco3)o2)ccc1OCc1ccccc1 | 36.4 | 15.1 | 0.4 | 30.3*
CC1=CC(C)(C)N(C(=O)CN2C(=O)c3ccccc3C2=O)c2ccccc21 | 4.0 | -4.4 | 95.7* | 0.3
O=C1c2ccccc2C(=O)N1CCCc1cn(C[C@H]2CC[C@@H]([C@@H]3CC[C@H](Cn4cc(CCCN5C(=O)c6ccccc6C5=O)nn4)O3)O2)nn1 | 7.7 | -10.5 | 2.5 | 11.7
